Screens as filed in PubChem.
Rin1-Abl PPI inh = inhibitors of human Rin1-Abl protein interaction; P00519+Q13671; actives 0.4% (n = 360,000); TR-FRET Rin1/Abl binding, biochemical; AID 588664; inhibition, % at 7.35 µM; in the data active = inhibition above about 5%, passing the limit was not always enough
UHRF1 binding = UHRF1 methyl-DNA binding inhibition; UHRF1 binding to methylated oligo, TR-FRET; inhibition, % at 4.4 µM; Q96T88; AID 687016; actives 0.75% (n = 370,000); in the data active = inhibition above about 21%;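 note: UHRF1 SRA domain binding a hemimethylated CpG hairpin DNA probe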
KLK7 zymogen act = proKLK7 (human) activation, primary screen; actives 0.9% (n = 370,000); purified proKLK7, EDANS-DABCYL substrate fluorescence; 100% is mature enzyme control, 0% vehicle; AID 652039; activation, % at 7 µM;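 active = activation above the mean of all tested compounds plus 3 SD, computed per campaign excluding outliers beyond control limits, cut at about 13% in these data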
MBD2 inh = blocks human MBD2 binding to methylated DNA. Q9UBB5. TR-FRET, MBD2 binding to methylated oligonucleotide. inhibition, % at 4.4 µM. actives 0.31% (n = 370,000). AID 686964; in the data active = inhibition above about 13%
Neddylation inh = inhibitors of human cullin neddylation | P61081+Q13564 | TR-FRET cullin neddylation, biochemical | calls only at 25 µM | actives 0.58% (n = 360,000); in the data active = inhibition above about 36%
LEDGF integ inh = blocks HIV-1 LEDGF/p75-dependent DNA integration; TR-FRET IN-LEDGF/p75 DNA integration, Eu/Cy5; inhibition, % at 3.7 µM; actives 0.64% (n = 370,000);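 active = inhibition above the screen-wide mean plus 3 SD, cut at about 13% in these data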;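 note: signal is the Cy5 over europium emission ratio at 671 and 618 nm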
A number is an active result; n = inactive; x = no result given; + = active, no number. An excerpt weighted towards active compounds, which were near 3.1% of everything screened.

SMILES	Rin1-Abl PPI inh	UHRF1 binding	KLK7 zymogen act	MBD2 inh	Neddylation inh	LEDGF integ inh
O=C(NC12CC3CC(CC(C3)C1)C2)c1ccc(-c2ccc(Cl)cc2)o1	n	n	n	n	n	n
COc1ccc(NC(=O)CN2CCN(c3ccccc3C)CC2)cc1	n	79	n	n	n	n
CC(C)CNc1ccc2c(c1)OC[C@@H](CC(C)C)NS2(=O)=O	x	n	n	n	x	n
Nc1ncnc2c1ncn2[C@@H]1O[C@H](CNCc2cccc(C#Cc3ccccc3)c2)[C@@H](O)[C@H]1O	n	n	n	n	+	n
O=C(NC1CCSc2ccccc21)c1cc([N+](=O)[O-])ccc1N1CCOCC1 (stereo not drawn)	n	n	n	n	n	14
CCCCC(=O)OCC(=O)C1(O)Cc2c(O)c3c(c(O)c2C(OC2CC(NC(=O)C(F)(F)F)C(O)C(C)O2)C1)C(=O)c1c(OC)cccc1C3=O (stereo not drawn)	n	n	n	n	n	n
COc1ccc(-c2c(C)n([O-])c(C)c(C)[n+]2=O)cc1OC	n	23	n	n	n	n
COC(=O)C1=C(C)NC(=S)NC1c1ccc(-c2ccccc2C(=O)OC)o1 (stereo not drawn)	n	22	n	n	n	n
Cc1ccc(S(=O)(=O)/N=C2/C=C(C3C(=O)CC(C)(C)CC3=O)C(=O)c3ccccc32)cc1	n	n	n	n	n	40
Cc1ccc2nc(-c3cccc(Br)c3)c(CC3CCCCC3)n2c1	n	21	n	n	n	n
O=C(CCc1ccc(O)c(O)c1)N/N=C/c1cc2c(cc1[N+](=O)[O-])OCO2	n	28	n	n	n	53
CCOC(=O)CC1COCCN1Cc1cn[nH]c1-c1cc(OC)c(OC)c(OC)c1 (stereo not drawn)	n	n	n	n	n	n
Cc1ccc(NC(=O)[C@H]2CC(=O)O[C@@H]2c2ccccc2)c(C)c1	x	n	n	n	x	n
Cc1c(NS(=O)(=O)c2cc(C(=O)NCc3ccco3)cc(Cl)c2Cl)c(=O)n(-c2ccccc2)n1C	n	n	n	n	n	n
CSc1ccc(S(=O)(=O)NCC(=O)OC(C)C(=O)NCc2ccccc2)cc1[N+](=O)[O-] (stereo not drawn)	n	26.8	n	n	n	n
Cc1ccc2occ(/C=N/NC(N)=S)c(=O)c2c1	n	n	n	n	n	n
COc1cc(C(=O)OCC(=O)c2ccc(S(=O)(=O)N3CCCCC3)cc2)cc(OC)c1OC	n	n	n	n	n	n
CC1=CCC[C@@H]2[C@]3(CC/C(=C/CO)CO)CO[C@@]2(C1)[C@@H](O)C[C@H]3C	n	n	n	n	n	n
COc1ccc(C)cc1NC(=O)C(CCS(C)(=O)=O)NC(C)=O (stereo not drawn)	n	n	n	n	n	n
CCC1(C)Cc2ccccc2-c2nc(NCCO)n(-c3ccc(C)cc3)c(=O)c21 (stereo not drawn)	n	n	n	n	x	n
COC(=O)c1cc2c(ccn2-c2ccc(F)cc2)n1CC(=O)C(C)(C)C	n	n	n	n	n	n
COC(=O)C[C@H]1CC[C@H]2[C@H](COc3ccc(NC(=O)Cc4cccs4)cc3C(=O)N2C)O1	x	n	n	n	x	n
CC(=O)Nc1ccc2c(O)cc(S(=O)(=O)O)cc2c1	n	n	n	n	n	n
CCCCNCC(O)(c1ccc(Cl)cc1)c1ccc(Cl)cc1	n	57	n	n	n	n
CCOc1ccc(NS(=O)(=O)c2ccc(C(=O)NC3CCC(O)CC3)cc2)cc1 (stereo not drawn)	n	n	n	n	n	n
SMILES	Rin1-Abl PPI inh	UHRF1 binding	KLK7 zymogen act	MBD2 inh	Neddylation inh	LEDGF integ inh
O=C(O)c1ccccc1-c1ccc(/C=C/c2cc(C(F)(F)F)[nH]c(=O)n2)o1	n	n	n	n	n	n
Cc1ccc(NC(=S)N2CCN(c3ccccc3F)CC2)c(C)c1	n	24	n	n	n	n
COC(=O)c1ccc2nc(-c3ccc(C)cc3)c(Cc3ccc(C)cc3)n2c1	x	21	n	n	x	n
c1ccc(-c2nnc(-c3ccco3)o2)cc1	n	n	n	n	+	n
CC(=O)Oc1cc2cccc(OC(C)=O)c(=O)c2c(OC(C)=O)c1OC(C)=O	23	x	x	x	n	x
COc1cc(-c2cccc([C@H]3[C@@H]4C=CC[C@@H](C)[C@@H]4C(=O)N3Cc3ccccc3)c2)cc(OC)c1OC	n	46	n	n	n	n
CC(C)C[C@@H](CNCC(=O)[C@H](Cc1c[nH]c2ccccc12)NC(=O)c1[nH]cnc1C(=O)N[C@@H](C)CN)NC(=O)c1nc[nH]c1C(=O)N[C@@H](C)C(=O)O	n	22	n	n	n	n
O=C(NCc1ccccc1)C1Cc2c(-c3cccc(F)c3)ccnc2O1 (stereo not drawn)	n	n	n	n	n	n
O=S1(=O)C=CCN1Cc1cn(Cc2ccc(F)cc2)nn1	x	47	n	n	x	n
COC(=O)[C@]12C[C@H](CC(=O)NCCCN3CCCC3=O)C(=O)N(Cc3cccc4ccccc34)C1=C[C@H](COCc1ccccc1)O[C@@H]2C	x	n	n	n	x	n
CC1CCCCC1NC(=O)CSc1nnc(CC(=O)Nc2ccccc2F)n1C (stereo not drawn)	n	n	n	n	n	n
CCOC(=O)c1[nH]c2ccccc2c1NC(=O)c1cc(OC)c(OC)c(OC)c1	n	n	n	n	n	n
CCCCNC(=O)NS(=O)(=O)c1ccc(NC(=O)CSc2ncnc3scc(-c4ccc(C)cc4)c23)cc1	x	n	n	n	x	n
CC(C)(C)CC(C)(C)NCC(=O)Nc1c2c(nc3ccccc13)CCC2	n	27	n	n	n	n
CCOc1cc(/C=C2\C(=O)N(c3nc(-c4ccc(Br)cc4)cs3)N=C2c2ccccc2)ccc1O	n	x	x	x	n	x
CC(=O)N1c2ccc(S(=O)(=O)N3CCCC3C(=O)NCc3ccccc3Cl)cc2CC1C (stereo not drawn)	n	49	n	n	n	n
O=C1CC(=O)Nc2cc(S(=O)(=O)NCc3cccs3)ccc2N1	n	24	n	n	n	n
CC1CN(S(=O)(=O)c2ccc(C(=O)Nc3ccc(S(=O)(=O)Nc4ncccn4)cc3)cc2)CC(C)O1 (stereo not drawn)	n	36	n	n	n	n
Cc1cc(NS(=O)(=O)c2ccc(NC(=O)NC(C)(C(F)(F)F)C(F)(F)F)cc2)no1	n	21	n	n	n	n
COC(=O)c1ccc2nc(-c3ccc(Cl)cc3)c(Cc3ccccc3)n2c1	x	23	n	n	x	n
CC(C)C[C@H]1CN(CCCC[C@@H]2CNC(=O)C(=O)N2Cc2ccccc2)C(=O)C(=O)N1CC1CCCCC1	x	n	n	n	n	n
CC(C)(C)C(=O)Cn1ncc(Cl)c(Cl)c1=O	n	n	n	n	n	n
COC(=O)c1ccc2nc(C3CCCCC3)c(Cc3cccc(Cl)c3)n2c1	n	23	n	n	n	n
O=C(COc1ccc(S(=O)(=O)NCc2ccccc2)cc1)NCc1cccnc1	n	n	n	n	n	n
Cc1ccnc(N2C(=O)c3cccc4c([N+](=O)[O-])ccc(c34)C2=O)c1	n	n	n	n	+	n
CCOc1ccc(Nc2nc3ccccc3n3nnnc23)cc1	n	n	n	n	+	n
O=C(O)c1cn(-c2ccc(F)cc2)c2cc(Cl)c(F)cc2c1=O	n	28	n	n	n	n
COc1ccc(C(=O)CSc2nc(C(C)(C)C)nc3ccccc23)cc1	n	n	n	n	n	n
CC(C)(C)c1ccc(S(=O)(=O)N2CCC(C(=O)NCc3cccs3)CC2)cc1	x	n	n	n	x	n
